# Measured values as given in PubChem BioAssay (Tox21).
# Results filed as inconclusive are left out. Where a call stands in place of a potency, no number is given. A number with no mark means an inactive call. Calls of active or inactive are those of the source. Unless noted, calls come from the whole dose curve; as a rule, active = well fitted curve in the direction sought with a large enough effect in the repeat runs; inconclusive = weak or mixed curves; inactive = no such curve, though single readings can be large; an effect the other way counts as inactive or inconclusive.
# Legend:
# [1] = target: Retinoic acid receptor RXR-alpha (Homo sapiens) (UniProt P19793); test: qHTS assay to identify small molecule agonists of the RXR signaling pathway (AID 1159527; calls by dose curve; note: nearly all actives have a fitted effect of over 35% in size; note: potency is the fitted concentration of half-maximal effect); conditions: HEK293T RXRa-UAS-bla, beta-lactamase ratio, 16 h; series mostly up to 76.8 µM
# Procedure, shortened: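 Agonist mode; 9-cis retinoic acid positive control. HEK 293T UAS-bla reporter cells, 2% charcoal-stripped FBS, 16 hr compound exposure at 37 C/5% CO2. LiveBLAzer B/G FRET substrate 2 hr RT; ex 405, em 460/530 nm.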
# [2] = qHTS assay to identify small molecule agonists of the RXR signaling pathway - cell viability counter screen (AID 1159529); conditions: RXR-alpha-bla HEK293T viability, CellTiter-Glo, 16 h; series mostly up to 76.8 µM; note: nearly all actives have a fitted effect of over 50% in size
# Procedure, shortened: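 Luminescence from CellTiter-Glo (30 min, RT) measured viability in the same wells as the beta-lactamase reporter readout. Cells: GeneBLAzer RXR-alpha HEK 293T, 2% charcoal-stripped FBS. Compound exposure 16 hr, 37 C.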
# [3] = qHTS assay to identify small molecule antagonists of the retinoid acid receptor (RAR) signaling pathway - cell viability counter screen (AID 1159551); conditions: C3RL4 cells viability, ATP luminescence (CellTiter-Glo), 6 h; series mostly up to 92.4 µM; note: nearly all actives have a fitted effect of over 35% in size
# Procedure, shortened: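 In this counter screen, the RARE-luciferase line C3RL4 was exposed for 6 h at 37 C and 5% CO2 to compounds with retinol at 1 uM final. Cellular ATP, read by luminescence, served as the viability measure.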
# [4] = qHTS assay to identify small molecule antagonists of the retinoic acid receptor (RAR) signaling pathway (AID 1159552; note: nearly all actives have a fitted effect of over 50% in size; note: potency is the fitted concentration of half-maximal effect); conditions: C3RL4 RARE luciferase reporter, retinol-stimulated, 6 h; series mostly up to 92.4 µM
# Procedure, shortened: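 Luminescence from a RARE luciferase reporter in C3RL4 cells served as read-out. Cells received compounds together with 1 uM final retinol and incubated 6 hr at 37 C before detection reagent was added for 30 min at room temperature.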
# [5] = qHTS assay to identify small molecule agonists of the retinoic acid receptor (RAR) signaling pathway (AID 1159553); conditions: C3RL4 RARE luciferase reporter, agonist, 6 h; series mostly up to 73.3 µM
# Procedure, shortened: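 In this cell-based screen, 1,000 C3RL4 cells per well were cultured overnight, dosed with test chemicals in DMSO for 6 hr, and assessed for RARE luciferase luminescence.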
# Sequence of Retinoic acid receptor RXR-alpha (Homo sapiens) (P19793 whole entry, looked up): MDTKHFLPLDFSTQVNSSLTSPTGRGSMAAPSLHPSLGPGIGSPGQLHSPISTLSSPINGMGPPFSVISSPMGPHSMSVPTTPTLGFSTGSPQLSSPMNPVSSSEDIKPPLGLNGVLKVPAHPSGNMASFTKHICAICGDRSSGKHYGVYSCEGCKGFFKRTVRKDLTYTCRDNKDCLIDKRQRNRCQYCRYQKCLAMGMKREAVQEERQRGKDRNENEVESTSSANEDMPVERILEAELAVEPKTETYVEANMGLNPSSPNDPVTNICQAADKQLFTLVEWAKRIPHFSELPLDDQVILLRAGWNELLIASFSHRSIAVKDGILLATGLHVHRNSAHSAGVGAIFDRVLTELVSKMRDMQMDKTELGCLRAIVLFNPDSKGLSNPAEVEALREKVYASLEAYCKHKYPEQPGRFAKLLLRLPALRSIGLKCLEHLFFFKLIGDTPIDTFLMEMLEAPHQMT
compound,measurement,setting,value
COC(=O)c1ccc(CBr)cc1,Potency,[1],inactive
same,Potency,[2],inactive
same,Potency,[3],inactive
same,Potency,[4],inactive
ClCC1CO1 (stereo not given),Potency,[1],inactive
same,Potency,[2],inactive
same,Potency,[3],inactive
same,Potency,[4],inactive
CC(C)(C)C(=O)Cl,Potency,[1],inactive
same,Potency,[2],inactive
same,Potency,[3],inactive
same,Potency,[4],inactive
CCOC1Oc2ccc(OS(C)(=O)=O)cc2C1(C)C (stereo not given),Potency,[1],inactive
same,Potency,[2],inactive
same,Potency,[3],inactive
same,Potency,[4],inactive
C/C(=N\NC(=O)Nc1cc(F)cc(F)c1)c1ncccc1C(=O)O,Potency,[1],inactive
same,Potency,[2],inactive
same,Potency,[3],inactive
Cn1c(N)nc2c3cccnc3ccc21,Potency,[1],inactive
same,Potency,[2],inactive
same,Potency,[3],inactive
same,Potency,[4],inactive
NNCc1ccccc1,Potency,[1],22.3 µM (active)
same,Potency,[2],inactive
same,Potency,[3],inactive
same,Potency,[4],inactive
CCNc1nc(Cl)nc(NC(C)(C)C)n1,Potency,[1],inactive
same,Potency,[2],inactive
same,Potency,[3],inactive
same,Potency,[4],inactive
CON(C)C(=O)Nc1ccc(Br)cc1,Potency,[1],inactive
same,Potency,[2],inactive
same,Potency,[3],inactive
same,Potency,[4],inactive
CC#Cc1cc(C)nc(Nc2ccccc2)n1,Potency,[1],inactive
same,Potency,[2],inactive
same,Potency,[3],inactive
same,Potency,[4],inactive
CCCCOC(C)=O,Potency,[1],inactive
same,Potency,[2],inactive
same,Potency,[3],inactive
same,Potency,[4],inactive
N#CN,Potency,[1],inactive
same,Potency,[2],inactive
same,Potency,[3],inactive
same,Potency,[4],inactive
CN(CCO)CCO,Potency,[1],inactive
same,Potency,[2],inactive
same,Potency,[3],inactive
COc1ccc(C=O)cc1O,Potency,[1],inactive
same,Potency,[2],inactive
same,Potency,[3],inactive
same,Potency,[4],inactive
C[C@H]1CCCC(=O)CCC/C=C/c2cc(O)cc(O)c2C(=O)O1,Potency,[1],inactive
same,Potency,[2],inactive
same,Potency,[3],inactive
Oc1ccc2c3c1O[C@H]1[C@@H](O)C=C[C@H]4[C@@H](C2)NCC[C@@]341,Potency,[1],inactive
same,Potency,[2],inactive
same,Potency,[3],inactive
[O-][Br+2]([O-])O,Potency,[1],inactive
same,Potency,[2],inactive
same,Potency,[3],inactive
same,Potency,[4],inactive
CCOC(=O)COc1ccc(Cl)cc1Cl,Potency,[1],inactive
same,Potency,[2],inactive
same,Potency,[3],inactive
same,Potency,[4],inactive
C[N+]1(C)CCCCC1,Potency,[1],6.09 µM (active)
same,Potency,[2],inactive
same,Potency,[3],inactive
CCOC(=O)C(SP(=S)(OC)OC)c1ccccc1 (stereo not given),Potency,[1],inactive
same,Potency,[2],inactive
same,Potency,[3],inactive
same,Potency,[4],inactive
CC(C)(C)NC[C@H](O)c1ccc(O)cc1Cl,Potency,[1],inactive
same,Potency,[2],inactive
same,Potency,[3],inactive
same,Potency,[4],inactive
same,Potency,[5],inactive
N#CC(Br)(Br)C(N)=O,Potency,[1],1.55 µM (active)
same,Potency,[2],inactive
same,Potency,[3],inactive
same,Potency,[4],4.86 µM (active)
same,Potency,[5],inactive
Cl/C=C/CCl,Potency,[1],inactive
same,Potency,[2],inactive
same,Potency,[3],inactive
same,Potency,[4],inactive
same,Potency,[5],inactive
CCN[C@@H](C)Cc1ccccc1,Potency,[1],inactive
same,Potency,[2],inactive
same,Potency,[3],inactive
same,Potency,[4],inactive
same,Potency,[5],inactive
O=c1[nH]c2ccccc2o1,Potency,[1],inactive
same,Potency,[2],inactive
same,Potency,[3],inactive
same,Potency,[4],inactive
same,Potency,[5],inactive
C#CC(C)(C)O,Potency,[1],inactive
same,Potency,[2],inactive
same,Potency,[3],inactive
same,Potency,[4],inactive
same,Potency,[5],inactive
CCN(CCO)CCn1c(Cc2ccccc2)nc2c1c(=O)n(C)c(=O)n2C,Potency,[1],inactive
same,Potency,[2],inactive
same,Potency,[3],inactive
same,Potency,[4],inactive
same,Potency,[5],inactive
NCCOS(=O)(=O)O,Potency,[1],inactive
same,Potency,[2],inactive
same,Potency,[3],inactive
same,Potency,[4],inactive
same,Potency,[5],inactive
NC1(c2ccccc2)CCCCC1,Potency,[1],inactive
same,Potency,[2],inactive
same,Potency,[3],inactive
same,Potency,[4],inactive
same,Potency,[5],inactive
O=C1CCCCC1Cl (stereo not given),Potency,[1],inactive
same,Potency,[2],inactive
same,Potency,[3],inactive
same,Potency,[4],inactive
same,Potency,[5],inactive
BrCCc1ccccc1,Potency,[1],inactive
same,Potency,[2],inactive
same,Potency,[3],inactive
same,Potency,[4],inactive
same,Potency,[5],inactive
Clc1cc2c(cc1Cl)Oc1cc(Cl)c(Cl)cc1O2,activation,[1],5.21% [at 0.29 µM]
same,"activity change, negative = cytotoxicity",[2],-1.01% [at 0.29 µM]
same,"activity change, negative = cytotoxicity",[3],3.92% [at 0.349 µM]
same,"activity, negative = inhibition",[4],-3.48% [at 0.349 µM]
same,activation,[5],-1.63% [at 0.338 µM]
COC(=O)[C@@H](N)CCCN/C(N)=N/[N+](=O)[O-],Potency,[1],inactive
same,Potency,[2],inactive
same,Potency,[3],inactive
same,Potency,[4],inactive
same,Potency,[5],inactive
CCOC(=O)c1ncn2c1CN(C)C(=O)c1c(I)cccc1-2,Potency,[1],inactive
same,Potency,[2],inactive
same,Potency,[3],inactive
same,Potency,[4],inactive
same,Potency,[5],inactive
C=C(Cl)CSC(=S)N(CC)CC,Potency,[1],inactive
same,Potency,[2],inactive
same,Potency,[3],inactive
same,Potency,[4],inactive
same,Potency,[5],inactive
O=C(Cl)OCc1ccccc1,Potency,[1],inactive
same,Potency,[2],inactive
same,Potency,[3],inactive
same,Potency,[4],inactive
same,Potency,[5],inactive
CN(C)C1CCCCC1,Potency,[1],inactive
same,Potency,[2],inactive
same,Potency,[3],inactive
same,Potency,[4],inactive
same,Potency,[5],inactive
BrCC1CO1 (stereo not given),Potency,[1],inactive
same,Potency,[2],inactive
same,Potency,[3],inactive
same,Potency,[4],inactive
same,Potency,[5],inactive
O=C(Cl)/C=C/C(=O)Cl,Potency,[1],inactive
same,Potency,[2],inactive
same,Potency,[3],inactive
same,Potency,[4],inactive
same,Potency,[5],inactive
C[C@@H](N)[C@@H](O)c1ccccc1,Potency,[1],inactive
same,Potency,[2],inactive
same,Potency,[3],inactive
same,Potency,[4],inactive
same,Potency,[5],inactive
CCN(CC)C1CCCCC1,Potency,[1],inactive
same,Potency,[2],inactive
same,Potency,[3],inactive
same,Potency,[4],inactive
same,Potency,[5],inactive
CC(O)CCl (stereo not given),Potency,[1],inactive
same,Potency,[2],inactive
same,Potency,[3],inactive
same,Potency,[4],inactive
same,Potency,[5],inactive
